# Source: PubChem BioAssay AID1220 (Sanford-Burnham Center for Chemical Genomics, 2008)
# Hit rate of the full screen: of about 190,000 compounds, about 1,300 (0.68%) were called active. The full list was thinned out, with actives kept by preference. Values without a mark were called inactive. Cut-off read from the data, not from the text of the source: active = inhibition above about 50%; inactive = the rest.
# Molecular target: Mannose-6-phosphate isomerase (Homo sapiens) (UniProt P34949)
# Test: human PMI inhibitors, high substrate, primary screen, biochemical, fluorescence intensity, high mannose 6-phosphate (AID 1220)
# Conditions: recombinant PMI enzyme, coupled fluorescence intensity; at 20 µM; active compounds read high
# Sequence of Mannose-6-phosphate isomerase (Homo sapiens) (P34949 whole entry, looked up): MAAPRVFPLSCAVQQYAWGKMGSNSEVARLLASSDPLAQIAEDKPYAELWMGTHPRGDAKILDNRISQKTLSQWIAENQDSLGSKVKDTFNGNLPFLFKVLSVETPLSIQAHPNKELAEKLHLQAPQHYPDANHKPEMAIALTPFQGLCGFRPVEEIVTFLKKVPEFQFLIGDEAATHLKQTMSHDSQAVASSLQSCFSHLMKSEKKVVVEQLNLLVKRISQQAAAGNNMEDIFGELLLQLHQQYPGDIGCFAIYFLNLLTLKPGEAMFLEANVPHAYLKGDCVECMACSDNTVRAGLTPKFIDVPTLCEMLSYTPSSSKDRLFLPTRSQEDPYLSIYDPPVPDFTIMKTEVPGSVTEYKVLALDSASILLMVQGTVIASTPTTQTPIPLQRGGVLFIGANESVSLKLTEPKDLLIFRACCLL
row,SMILES,inhibition
1,COc1ccc(C2C3=C(Nc4ncnn42)c2ccccc2CCC3)cc1 (configuration not stated),3.7%
2,Cc1ccc(C)c(NC(=S)/C(=C(\[O-])c2ccc(Cl)s2)[n+]2ccccc2)c1,26.5%
3,O=C1CC(c2ccccc2)n2nc(NC(=O)c3cccnc3)nc2N1 (configuration not stated),-4.6%
4,O=C(NCc1ccccc1)NC(O)C(Cl)(Cl)Cl (configuration not stated),0.1%
5,Cc1cc(NC(=O)CSc2nc(-c3ccccc3)nc3c2c(=O)n(C)c(=O)n3C)no1,-6.7%
6,Cn1c(C(=O)N2CCCc3ccccc32)cc2sccc21,-3.3%
7,CCOc1ccc(NC(=O)c2ccc(NC(=S)NC3CC3)cc2)cc1,12.4%
8,COC(=O)c1ccc(OC(=O)c2ccco2)cc1,-6.2%
9,CCCCc1nnc(NC(=O)C2CCCO2)s1 (configuration not stated),4.7%
10,COc1ccc(NC(=S)Nc2cccc(Cl)c2)cc1OC,61.4% (active)
11,O=C(CCn1c(=O)sc2ccccc21)Nc1nccs1,4.8%
12,O=C(O)c1cccc(NS(=O)(=O)c2ccc(C3CCCCC3)cc2)c1,-7%
13,COc1ccc(N2CC(NC(=O)Nc3ccccc3)CC2=O)cc1 (configuration not stated),-16.3%
14,COCCNC(=O)Cn1c(=O)n(CCCCCC(=O)NCc2ccc3c(c2)OCO3)c(=O)c2sccc21,-13.4%
15,CN(C)N1C(N)=C(C#N)C(c2ccccc2)C2=C1CCCC2=O (configuration not stated),42.1%
16,COc1ccc(C(=O)N2CCN(Cc3ccccc3C)CC2)cc1OC,-3.6%
17,O=C(Cn1cnc2ccccc2c1=O)Nc1ccc2c(c1)OCCO2,52.9% (active)
18,Cc1ccc(NC(=S)Nc2ccc(S(=O)(=O)N3CCOCC3)cc2)cc1S(=O)(=O)N1CCOCC1,-1.2%
19,COc1ccccc1NC1=C(NC(C)=O)C(=O)c2ccccc2C1=O,60.1% (active)

row,SMILES,inhibition
1,O=C1CCC(/C=C/c2ccccc2)=NN1Cc1ccc(F)cc1,-0.5%
2,CC(/C=N/Nc1nc(C)cc(=O)[nH]1)=C\c1ccccc1,-78.9%
3,Nn1c(SCc2ccccc2)nc2c(cnn2-c2ccccc2)c1=O,4.9%
4,COc1ccc(N2CSC3=C(C#N)C(c4cc(OC)c(OC)cc4OC)CC(=O)N3C2)c(OC)c1 (configuration not stated),36.9%
5,Cc1ccccc1CSCC(=O)c1c(N)n(C)c(=O)n(C)c1=O,6.8%
6,COc1cccc(=O)c2c(C)n(-c3ccc(C(=O)O)cc3)c(C)c12,-16.3%
7,COc1cccc(C2=NOC(C(=O)NC(C)C)C2)c1 (configuration not stated),3.6%
8,CC(C)CCNC(=O)C(c1ccc(O)cc1)N(Cc1cccs1)C(=O)C1COc2ccccc2O1 (configuration not stated),9.3%
9,COC(=O)C(N)Cc1ccc(O)cc1 (configuration not stated),-2.8%
10,CC(=O)N1c2ccccc2C(C)(C)C2CCC(C)CC21 (configuration not stated),-3.5%
11,CCS(=O)(=O)c1ccc2oc(SCC(=O)Nc3ccc(OC)cc3OC)nc2c1,14.5%
12,Fc1cc(F)cc(NC(=S)N2CCC(c3ccccc3)C2)c1 (configuration not stated),-2.1%
13,COc1ccc(S(=O)(=O)Nc2cc3c4c(oc3c3ccccc23)CC(C)(C)CC4=O)cc1,50.1% (active)
14,CCc1ccc(NC(=O)CO/N=C(\C)c2cc3ccccc3o2)cc1,45%
15,CCN1C(c2ccccc2)=C(c2ccccc2)S/C1=C/C=C1\SC(=S)N(C)C1=O,54.4% (active)
16,O=C(CSc1nnc2ccccn12)Nc1ccc2c(c1)OCO2,13.7%
17,N#C/C(=C\c1ccncc1)C(N)=O,17.1%
18,Oc1ccc2ccccc2c1CN1CCCC1,67.8% (active)
19,Cc1onc(-c2c(F)cccc2Cl)c1C(=O)NCCO,-4%

row,SMILES,inhibition
1,O=S1(=O)NC(=NCCc2ccccn2)c2ccccc21,-6.8%
2,CCc1ccc(Oc2cc(C)nc(N)n2)cc1,-0.3%
3,COc1ccccc1NC(=O)c1ccc(-c2ccc(Br)cc2)o1,7.4%
4,CC1(C)CC(=O)C(C2c3ccccc3S(=O)(=O)c3ccccc32)C(=O)C1,-5.8%
5,O=C(O)CCN1C(=O)/C(=C\c2ccc(-c3nc4ccccc4s3)o2)SC1=S,7.1%
6,CC(C)c1ccc(CN(C)CC(O)c2ccccc2)cc1 (configuration not stated),-2.2%
7,CCC(C)NC(=O)C1CCCCN1S(=O)(=O)c1ccc(F)cc1 (configuration not stated),-2.3%
8,Cc1ccc(C(=O)NC(=S)Nc2cccc(NC(=O)c3ccccc3)c2)cc1[N+](=O)[O-],0.9%
9,Cc1ccc(NC(=S)NC2CCN(Cc3ccccc3)CC2)cc1,8.2%
10,COc1ccc(NC(=O)Nc2ccc(C(=O)N3CCOCC3)cc2)c(OC)c1,0.2%
11,O=C(NCc1ccccc1)Nc1cccn(Cc2c(F)cccc2Cl)c1=O,53.7% (active)
12,CC(=O)c1cc2c(cc1NC(=O)CCc1ccccc1)OCO2,0.5%
13,COc1cc(/C=C(\C#N)C(=O)Nc2ccc3ccccc3c2)c([N+](=O)[O-])cc1OC,67% (active)
14,O=C(COC(=O)Cc1ccccc1[N+](=O)[O-])NCc1ccccc1Cl,-4%
15,Fc1cccc(Cl)c1/C=N/Nc1c(Cl)cncc1Cl,8.5%
16,CC(C)c1ccc(C2CC(=O)N3CN(C)CSC3=C2C#N)cc1 (configuration not stated),28.9%
17,COc1cc(NC(=O)CSc2nc3ccccc3c(=O)n2C)ccc1NC(=O)c1ccco1,22.5%
18,COc1cc(/C=N\NC(=O)C2C(=O)NCC2c2ccccc2)cc(OC)c1O (configuration not stated),50.9% (active)
19,CCOc1ccccc1NC(=O)C1CCN(S(=O)(=O)c2c(C)noc2C)CC1,2.7%
